For 60 compounds, inhibition results are on record in PubChem BioAssay AID1063 (University of Pittsburgh Molecular Library Screening Center, 2008).

As usually defined, the inhibition is the relative decrease from the control value, in per cent.

Screen size: about 200,000 compounds; about 18,000 (9%) were called active. No stated cut-off is given here; in the data, active means inhibition above about 50%; inactive means the rest. This excerpt belongs to a sample that is enriched for actives.

A short description of this test: antileishmanial activity against promastigotes – primary screen (AID 1063).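 Further: promastigotes grown with compound for 44 hours at 28 °C.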 To be noted: Leishmania major promastigotes, resazurin fluorescence viability; at 10 µM; hits give high values. (Resazurin is reduced to fluorescent resorufin, in cell work by metabolically active cells.)
On to `CCCCCC1CCC(c2nnc(SCC(C)=O)o2)CC1` (stereo not given), for which the inhibition is -9.46% (inactive). As to `Cc1nn(Cc2ccccc2)c(C)c1C(=O)NCCN1C(=O)S/C(=C\c2ccc(F)cc2)C1=O`, the inhibition is -6.47% (inactive).

In the case of `O=C(CCc1nnc(CCCCc2ccccc2)o1)NC(c1cccnc1)C(F)(F)F` (stereo not given), the inhibition is 11.3% (inactive). `COc1cccc(/C=N\NC(=O)C2=NNC(=O)C2C)c1O` (stereo not given): the inhibition was -7.2% (inactive). In the case of `CC/C(=N\NC(=S)NC(C)C)c1ccc(OC(F)F)cc1`, the inhibition is 16.9% (inactive).

As to `O=C(NNC(=S)Nc1ccc(Br)cc1Cl)c1ccco1`, the inhibition is 0.76% (inactive). `CC(=O)c1ccc(NC(=O)Nc2ccc([N+](=O)[O-])cc2C)cc1`: the inhibition is -1.56% (inactive). Regarding `Cc1cccc(-n2c(Cc3cc(=O)[nH]c(=O)[nH]3)nnc2SCC(=O)Nc2cccc(C(F)(F)F)c2)c1`, the inhibition was -1.75% (inactive).

For the compound `CC(C)CN1CCNC(=O)C1CC(=O)N(C)CC1CCOCC1` (stereo not given), the inhibition was 9.06% (inactive). Regarding `Cc1ncoc1C(=O)N1CCCC(C(=O)c2ccc3c4c(cccc24)CC3)C1` (stereo not given), the inhibition is 5.73% (inactive). Regarding `COC(=O)Cc1c(O)ccn(Cc2cccc(C(F)(F)F)c2)c1=O`, the inhibition is -15.9% (inactive). With `COc1cccc(CNC(=O)CCC2CCCN(C(=O)c3ccoc3C)C2)c1` (stereo not given), the inhibition was -4.54% (inactive). For `CC1(C)C(c2cccs2)=[N+]([O-])C2(CCCCC2=O)N1O` (stereo not given) the value was -6.22% (inactive); for `Cc1ccnc(NC(=O)CCCOc2ccccc2)c1`, -3.55% (inactive).

Regarding `CN(C)C(=O)c1nc2ccc(Cl)cn2c1CN1CCN(c2ncccn2)CC1`, the inhibition was 7.72% (inactive). Regarding `CC(C)(c1ccccc1)c1ccc(OCCN)cc1`, the inhibition is 51.4% (active).

For the compound `COc1cccc(OCCOc2cccc(/C=N/n3cnnc3)c2)c1`, the inhibition is 3.61% (inactive). As for `O=C(CNC(=O)c1cc2c(s1)CCC2)Nc1ccccc1Br`, the inhibition is -6.67% (inactive). Then `Cc1cc(C)nc(/N=C2\NC(=O)CC(C(=O)O)N2c2ccc(Cl)cc2Cl)n1` (stereo not given), with -2.66% (inactive).

`S=c1[nH]nc2c3c4c(sc3ncn12)CCCC4`: the inhibition was 72.6% (active).

Turning to `COc1ccc(-c2onc(C)c2-c2ccc3c(c2)OCCO3)c(O)c1`, the inhibition is 72.5% (active). As to `COc1ccc(/C=C(\C#N)C(=O)NCCCn2ccnc2)cc1`, the inhibition was 55.7% (active).

On to `O=C(COC(=O)CNC(=O)c1ccccc1F)NCC(F)(F)F`, for which the inhibition was -0.59% (inactive). As to `Cn1ccc(=NC=C(C#N)C#N)c2ccccc21`, the inhibition was 7.93% (inactive). Take `COCC(=O)N=Nc1c(O)[nH]c2ccccc12`: the inhibition was -1.1% (inactive). In the case of `O=C(CN1C(=O)NC2(CCCCCC2)C1=O)NC1CC1`, the inhibition is -1.36% (inactive). In the case of `Cc1ccc(-c2cn(S(=O)(=O)c3cccc([N+](=O)[O-])c3)nc2N)cc1`, the inhibition was 3.16% (inactive).

Turning to `CCCCNC(=O)c1ccc(-n2c(=S)[nH]c3ccccc3c2=O)cc1`, the inhibition was 2.08% (inactive). For the compound `OCCNCCCCOc1ccccc1F`, the inhibition is 19.1% (inactive). With `CC1(C)CC(=O)c2cnc3nc4ccccc4n3c2C1`, the inhibition is 0.4% (inactive). As for `O=C(C(Cl)Cl)N1CCN(c2ccccn2)CC1`, the inhibition is 64.4% (active).

On to `O=C(CC(O)(C(F)(F)F)C(F)(F)F)Nc1ccc(Cl)c(Cl)c1`, for which the inhibition is 100% (active). Take `Cc1cccc(N2CCN(C(c3ccc(N(C)C)cc3)c3nnnn3C(C)(C)C)CC2)c1C` (stereo not given): the inhibition is 11.3% (inactive).

On to `COc1ccc(C2CC(c3cccs3)=NN2c2ccccc2)cc1` (stereo not given), for which the inhibition was -1.67% (inactive). For `COc1ccccc1CNC(=O)CN1CCC(n2cnc3cc(F)ccc32)CC1` the value was 0.36% (inactive); for `O=C(N/N=C/c1cc2c(cc1Br)OCO2)C1COc2ccccc2O1` (stereo not given), 38% (inactive).

With `CS(=O)(=O)N(CC(=O)NC1CCCC1)Cc1ccc(F)cc1`, the inhibition was -5.9% (inactive). In the case of `CC(=O)Nc1ccc(Sc2ccccc2C(=O)N2CCCC2)cn1`, the inhibition is -4.22% (inactive). For the compound `CN(C)/C=C(/C(=O)c1ccccc1Cl)S(C)(=O)=O`, the inhibition is 3.15% (inactive). Turning to `Cc1cc(NC(=O)CSCc2ccccc2C)no1`, the inhibition is -8.79% (inactive).

As to `Cc1cccc(NC(=O)Nc2nnc(-c3ccccc3)o2)c1`, the inhibition is 15.9% (inactive).

Turning to `CCCCNCc1ccc(SC)cc1`, the inhibition is 76.3% (active).

Take `CCN(CC)CCNC(=O)Cn1cnc2sc(C)c(S(=O)(=O)N3CCOCC3)c2c1=O`: the inhibition is -1.31% (inactive). With `Cc1ccc(S(=O)(=O)/N=C(\N)c2ccc(F)cc2)cc1`, the inhibition is -1.71% (inactive). Regarding `COc1cccc(NC(=O)CS(=O)(=O)c2cn(CC(=O)N3CCOCC3)c3ccccc23)c1`, the inhibition was -7.03% (inactive).

For `Cc1csc(OCC(=O)Nc2ccc(C)c(C)c2)n1`, the inhibition was -3.8% (inactive). For `Cc1ccc(NC(=O)COc2ccc(-n3ccnc3)cc2)cc1Cl` the value was 86.5% (active); for `O=C(COC(=O)c1cnccn1)Nc1cccc2ccccc12`, -4.62% (inactive). Then `CCOc1cc(CNn2c(C)nnc2SCC(=O)NC(C)(C)C)ccc1OCC(=O)NC(C)(C)C`, with 0.56% (inactive); and `COc1ccc(C2=NN(C(=O)c3cccnc3)C(c3ccccc3)C2)cc1` (stereo not given), with 5.17% (inactive); and `COC(=O)CSc1nc(C2CC2)nc2ccccc12`, with -7.75% (inactive).

Consider `NC(=O)COc1ccc(NC(=O)c2ccccc2-c2ccccc2)cc1`, for which the inhibition is 10.2% (inactive). Then `N#C/C(=C(\O)C(F)(F)F)c1nnc2n1CCCCC2`, with -2.09% (inactive); and `Cc1ccc(N(C(=O)Cc2cccs2)C(C(=O)NCC2CCCO2)c2ccncc2)cc1` (stereo not given), with 3.99% (inactive); and `Cc1ccc(N/C=C/C(=O)c2ccccc2)cc1C`, with 66% (active). Then `OCC(O)CN(c1ccccc1)c1ccccc1` (stereo not given), with -1.63% (inactive); and `CCOc1ccccc1C(=O)NC1CC2CCCC(C1)N2Cc1ccccc1` (stereo not given), with 16% (inactive). Then `Cc1cc([N+](=O)[O-])c(-c2ccc(/C=N/n3cnnc3)o2)cc1Cl`, with 2.86% (inactive); and `CN(C)S(=O)(=O)c1cccc(NC(=S)NCc2ccc3c(c2)OCO3)c1`, with -0.11% (inactive); and `CCC(C)(C)NC(=O)CN(Cc1cccs1)C(=O)CNS(=O)(=O)c1ccc(F)cc1`, with -4.43% (inactive).
